Test results taken from PubChem BioAssay AID588855 (National Center for Advancing Translational Sciences (NCATS), 2011).
The whole screen tested about 410,000 compounds, of which about 5,000 (1.2%) were called active. About 13% were inconclusive and are not listed. The call rests on the fitted dose curve; in most records, active means well fitted inhibition curve with a large enough effect; inconclusive means small, poorly fitted or top-dose-only effect; inactive means no such curve, though single readings can be large or run the other way. What follows is part of a selection rich in actives, with near analogues and random picks from the rest.

assay: qHTS for Inhibitors of TGF-b; settings: HepG2 CAGA-GFP TGF-b/SMAD3 reporter, GFP fluorescence, 18 h, TGF-beta stimulated, 500 pg/mL final; series mostly up to 46.1 µM; activity, negative = inhibition: at the top concentration; further: nearly all actives have a fitted effect of over 65% in size
Summary of the method: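 Using HEPG2 CAGA-GFP reporter cells at 1000 cells/well, we pinned test compounds, stimulated with recombinant TGF-beta (500 pg/mL final) and measured total well GFP after 18 h.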
On the % scale 0 is the no-effect control and ±100 the full control effect; potency means the concentration at half of the fitted maximal effect.

| Structure (SMILES) | activity, negative = inhibition | Potency |
| --- | --- | --- |
| S=c1[nH]c(=S)c2n[nH]nc2[nH]1 | 4.69% (inactive) |  |
| COc1ccc(C(=O)NCc2ccc(C)cc2)cc1S(=O)(=O)N1CCCC1 | -0.243% (inactive) |  |
| COc1ccccc1CNC(=O)NCc1noc2ccc(C)cc12 | 1.22% (inactive) |  |
| CCc1nc2c(OCc3cccc(OC)c3)cccn2c1N(C)C(=O)C(C)C | -1.92% (inactive) |  |
| O=C(Nc1cccc2cccnc12)C(F)(F)F | -0.477% (inactive) |  |
| COc1ccc(N2CCN(CCNC(=O)c3nnc(Cc4c(F)cccc4Cl)o3)CC2)cc1 | 0% (inactive) |  |
| COc1ccc(C(=O)Nc2onc3c2CCCC3)cc1 | 6.55% (inactive) |  |
| CCOc1ccc(N(Cc2ccccc2)C(=O)c2nc(S(C)(=O)=O)ncc2Cl)cc1 |  | 3.98 µM (active) |
| CCOC(=O)C1=C(c2ccccc2)N=C2SCC(=O)N2C1c1ccc(O)c(OC)c1 (centres undefined) | 2.21% (inactive) |  |
| CCCCSc1ncnc2c1sc1nc(N3CCOCC3)c3c(c12)CCCC3 | 4.55% (inactive) |  |
| CCOC(=O)C1CCCN(CC(=O)Nc2cc(C)c3c(=O)oc4ccccc4c3n2)C1 (centres undefined) | -2.9% (inactive) |  |
| Cc1ccc(CN2CCc3nc(N4CCN(C)CC4)ncc3C2)cc1 | -2.9% (inactive) |  |
| CCS(=O)(=O)Nc1cccc(-c2cc(-c3ccccc3)c3cc(C)ccc3n2)c1 | 0% (inactive) |  |
| Cc1ccc2cccc([N+](=O)[O-])c2n1 | -20.7% (inactive) |  |
| O=C(Nc1ccc(Cl)cn1)c1ccccc1-c1ccccc1 | -1.56% (inactive) |  |
| Cc1nc(-c2ccccc2)sc1C(=O)/C=C/c1ccccc1 |  | 10 µM (active) |
| CCS(=O)(=O)c1ncc(N(Cc2ccc(F)cc2)Cc2ccco2)c(C(=O)Nc2cc(C)ccc2C)n1 | 1.57% (inactive) |  |
| COc1ccc(-c2nnc(SCC(=O)Nc3ccc(C(C)C)cc3)nc2-c2ccc(OC)c(OC)c2)cc1OC | 0.381% (inactive) |  |
| CC(OC(=O)/C=C/c1ccccc1)C(=O)NC1CCCCC1C (centres undefined) | -16.4% (inactive) |  |
| Cc1ccc(N2CCN(S(=O)(=O)c3ccc(F)cc3)CC2)c(C)c1 | -8.07% (inactive) |  |
| Cc1cccnc1C(NC(=O)C1CCN(Cc2ccc(Cl)c(Cl)c2)CC1)c1ccc(Cl)cc1 (centres undefined) |  | 11.2 µM (active) |
| Cc1ccccc1CNC(=O)C(=O)NCC(c1cccs1)S(=O)(=O)c1cccs1 (centres undefined) | 4.69% (inactive) |  |

| Structure (SMILES) | activity, negative = inhibition | Potency |
| --- | --- | --- |
| COc1ccc2oc(=O)c(-c3cn4c(n3)sc3cc(OC)ccc34)cc2c1 | 5.81% (inactive) |  |
| CCCCNC(=O)Cn1c(SCc2cccc(Cl)c2)nc2ccncc21 | -13.9% (inactive) |  |
| Cc1cc(C)nc(S/C=C/C(=O)c2ccccc2)n1 |  | 3.16 µM (active) |
| CN(Cc1ccccc1)C(=O)CCS(=O)(=O)c1cc(Br)cc2c1N(C(=O)C1CC1)CC2 | 0% (inactive) |  |
| CCCCCCCNc1ccc(/C=C/c2ccnc3ccccc23)cc1 | -2.79% (inactive) |  |
| Cc1ccc(Cl)cc1N(C)C(=O)C1CCCN(c2ncnc3onc(-c4ccc(F)cc4)c23)C1 (centres undefined) |  | 11.2 µM (active) |
| CCC(=O)N1CCc2cc(S(=O)(=O)NC(Cc3ccccc3)C(=O)NCc3ccc(C)cc3)ccc21 (centres undefined) | -28.1% (inactive) |  |
| COC(c1ccccc1)(c1ccccc1)C(Oc1nc(C)cc(C)n1)C(=O)O (centres undefined) | 16.7% (inactive) |  |
| CCN(C(=O)COc1ccc(C(=O)c2ccccc2)cc1)c1ccccc1 | -18% (inactive) |  |
| COc1ccc(-c2onc(C)c2-c2ccc3c(c2)OCCO3)c(O)c1 |  | 15.8 µM (active) |
| Cc1ccc(C)c(S(=O)(=O)N2CCN(C(=O)Nc3ccccc3)CC2)c1 | -17.8% (inactive) |  |
| CC(C)(C)c1ccc(C(=O)N2CCC(c3nc(-c4ccc(S(=O)(=O)N5CCCC5)cc4)no3)CC2)cc1 | 0% (inactive) |  |
| COc1ccc(OC)c(NC(=O)/C=C/c2ccc(C)o2)c1 | 39.7% (inactive) |  |
| O=C(Nc1ccccc1Cl)N1CCC(CN2CCCC2)CC1 | -7.51% (inactive) |  |
| CCOc1cc(/C=C(\C#N)C(=O)Nc2ccccc2C)ccc1OCc1cc(=O)n2nc(CC)sc2n1 | -28.7% (inactive) |  |
| Cc1ccccc1NCC(=O)N/N=C\c1ccc([N+](=O)[O-])s1 |  | 11.2 µM (active) |
| CC(=O)c1cccc(NC(=O)c2nc(-c3ccccc3)n(-c3cccc(C)c3)n2)c1 | -25.9% (inactive) |  |
| CC(C)(C)c1ccc(C(=O)C[N+]2(C)CCCc3ccccc32)cc1 (centres undefined) | -15.7% (inactive) |  |
| CCCCNS(=O)(=O)CCNCc1ccccc1OC | 6.03% (inactive) |  |
| COC(=O)c1cc(Oc2ccc(S(=O)(=O)N3CCOCC3)cc2[N+](=O)[O-])cc(C(=O)OC)c1 | -15.1% (inactive) |  |
| Cc1nnc(SC(C(=O)Nc2cc(Cl)cc(Cl)c2)c2ccccc2)[nH]c1=O (centres undefined) |  | 17.8 µM (active) |
| Fc1ccc(-c2nc(Nc3cccc(Cl)c3)nc3c2COc2ccccc2-3)cc1 | -2.73% (inactive) |  |

| Structure (SMILES) | activity, negative = inhibition | Potency |
| --- | --- | --- |
| O=C1CC(c2ccccc2)CC2=C1C(c1ccco1)n1nc(C(F)(F)F)nc1N2 (centres undefined) | -19% (inactive) |  |
| CCCCOc1ccc(C(=O)N2CC(=O)Nc3ccc(Br)cc3C2c2ccc(F)cc2)cc1 (centres undefined) | -36% (inactive) |  |
| Cc1ccc(Cn2c(CNC(=O)Cc3cccc(C)c3)nc3cccnc32)cc1 | -23% (inactive) |  |
| COC(=O)c1ccc(OCC(=O)NC(C)(C)C)cc1 | 4.89% (inactive) |  |
| O=C(COC(=O)C1CCCO1)Nc1nc(-c2ccc(F)cc2)cs1 (centres undefined) | -6.26% (inactive) |  |
| CCN1CCc2nc3sc(C(=O)Nc4ccccc4OC(F)(F)F)c(N)c3cc2C1 | 44.2% (inactive) |  |
| O=C(c1snnc1-c1ccccc1)N1CCOCC1 | -0.268% (inactive) |  |
| Cc1cccc(Cn2c(CN3CCC(C(=O)NCc4ccccc4Cl)CC3)cc3ccccc32)c1 | -8.43% (inactive) |  |
| COCCNC(=O)c1ccc2c(c1)N=C(C)c1cc(C)ccc1S2 |  | 2 µM (active) |
| O=C1O/C(=C\c2ccc(O)cc2)C(O)=C1c1ccc(O)cc1 | 5.93% (inactive) |  |
| S=C(Nc1ccc(Br)cc1)NC1CCN(Cc2ccccc2)CC1 |  | 10 µM (active) |
| Cc1cc(Nc2cccc(C(F)(F)F)c2)nc2ccc(NC(=O)c3ccc(=O)[nH]c3)cc12 | -3.23% (inactive) |  |
| Cc1cn(C)c(CC(=O)NCc2ccc(Cl)cc2)c1C(=O)O | 10.5% (inactive) |  |
| COc1ccccc1NC(=S)NC(=O)C(C)C | -9.88% (inactive) |  |
| CSc1nc(=O)c2c(n1C)NC(=O)CC2c1ccccc1OC(C)C (centres undefined) | -2.01% (inactive) |  |
| COc1ccc(C(=O)COC(=O)CCCC(=O)Nc2cc(C(F)(F)F)ccc2Cl)cc1 | 0% (inactive) |  |
| COc1ccc(C)cc1S(=O)(=O)N1CCN(S(=O)(=O)c2cc(C(=O)O)ccc2C)CC1 |  | 6.31 µM (active) |
| O=S1(=O)CC(N2CCC(Cc3ccccc3)CC2)CN1Cc1ccccc1 (centres undefined) | -44.1% (inactive) |  |
| COc1ccc(OC)c(CNC(=O)c2c3c(nc4ccccc24)C(=O)N(C2CCCCC2)C3)c1 | 17.7% (inactive) |  |
| Cc1ccccc1C(=O)Nc1nnc(S(=O)(=O)N(C)c2ccc(Cl)cc2)s1 |  | 8.91 µM (active) |
